# Measurements from PubChem BioAssay AID651813 (National Center for Advancing Translational Sciences (NCATS), 2012).
# Hit rate of the full screen: of about 2,100 compounds, about 1,100 (52%) were called active. Another 27% or so got no clear call; they are omitted. So high a share suggests a set chosen from earlier hits. This is one part of the list. A number with no mark means an inactive call. Calls follow the shape of the dose curve; as a rule, active = well fitted inhibition curve with a large enough effect; inconclusive = small, poorly fitted or top-dose-only effect; inactive = no such curve, though single readings can be large or run the other way.
# Target: DNA dC->dU-editing enzyme APOBEC-3G (Homo sapiens) (UniProt Q9HC16)
# Test: qHTS for inhibitors of Vif-A3G interactions: Cherry picks counterscreen;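 also: hits raise yellow fluorescence by blocking Vif-driven A3G-eYFP degradation; nearly all actives have a fitted effect of over 70% in size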;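 as to max response: max response given as percent of control signal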
# Details: HeLa A3G-eYFP + Vif (tagged APOBEC3G with the HIV-1 protein that degrades it), eYFP fluorescence, 24 h
# Summary of the method: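 Readout is eYFP fluorescence (488 nm excitation, 500-530 nm emission) measured on Acumen Explorer after 24 h compound exposure, several concentrations, at 37 deg C. Cells: HeLa stably co-expressing Vif and C-terminally eYFP-tagged A3G; MG132 positive control.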
# Potency is read from the fitted curve at half-maximal effect.
# Sequence of DNA dC->dU-editing enzyme APOBEC-3G (Homo sapiens) (Q9HC16 whole entry, looked up): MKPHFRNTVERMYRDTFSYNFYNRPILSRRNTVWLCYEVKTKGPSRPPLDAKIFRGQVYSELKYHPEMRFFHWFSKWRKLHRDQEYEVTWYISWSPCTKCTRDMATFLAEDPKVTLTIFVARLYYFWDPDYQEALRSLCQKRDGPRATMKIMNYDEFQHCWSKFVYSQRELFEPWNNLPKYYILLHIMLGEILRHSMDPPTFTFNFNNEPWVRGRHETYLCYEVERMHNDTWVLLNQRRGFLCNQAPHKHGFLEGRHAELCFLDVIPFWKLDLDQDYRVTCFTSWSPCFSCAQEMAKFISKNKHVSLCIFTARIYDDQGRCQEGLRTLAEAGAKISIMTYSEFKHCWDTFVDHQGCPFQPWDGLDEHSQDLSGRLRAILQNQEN
SMILES,Potency,max response [%]
Cc1cccc(C=Nc2ccccc2C(N)=O)c1,9.94 µM (active),
COc1ccc(NC(=O)C2Cc3c(-c4cccc(C(C)=O)c4)ccnc3O2)cn1 (configuration not stated),1.4 µM (active),
Cc1cc2nc(SCCOC(=O)Nc3cccc(Cl)c3)nc(C)c2cc1C,,0.137
Cc1cc(/C=C/c2ccnc3ccccc23)ccc1N(C)C,14.6 µM (active),
O=[N+]([O-])c1ccccc1SNc1ccccc1,,-7.81
CC[n+]1cc(C)ccc1/C=C/c1ccc(N(C)C)cc1,17.7 µM (active),
CCOC(=O)Cc1csc(NC(=O)c2sc3nc4c(C)cc(C)cc4cc3c2N)n1,20.6 µM (active),
Cc1cc(C)n2nc(C(=O)N/N=C/c3c4ccccc4cc4ccccc34)nc2n1,15.8 µM (active),
Cc1ccc2nc(/C(C#N)=C/c3ccc(-c4cccc(Cl)c4)o3)[nH]c2c1,8.2 µM (active),
COc1cc(/C=C2/SC(=S)N(Cc3ccccc3)C2=O)cc(OC)c1O,12.5 µM (active),
CCOc1ccc(NC(=O)N2CC=C(c3c[nH]c4ccccc34)CC2)cc1,18.4 µM (active),
COC(=O)/C(=C\Nc1ccc(Cl)cc1Cl)NC(=O)c1ccc(OC)cc1,1.98 µM (active),
CC(C)OC(=O)c1cc(C(=O)c2cc(F)ccc2O)coc1=N,20.6 µM (active),
C=C(/C=C/c1ccc(N(C)C)cc1)c1nc2ccccc2s1,16.4 µM (active),
CCCCn1c(N)c(N(CC(C)C)C(=O)Cc2ccc(S(=O)(=O)N3CCOCC3)s2)c(=O)[nH]c1=O,18.4 µM (active),
O=[N+]([O-])c1ccc(N/N=C/C=C/c2ccco2)cc1,18.4 µM (active),
Cc1cc(=O)oc2cc(OCC(=O)N3c4ccccc4CC3C)ccc12 (configuration not stated),4.44 µM (active),
CCOC(=O)c1[nH]c(C)c(C(=O)Nc2ccccc2C)c1C,6.27 µM (active),
N#C/C(=C\c1ccc(C(=O)O)cc1)c1nc2sc3c(c2c(=O)[nH]1)CCCC3,,-29.5
CC1=C(C(=O)Nc2cccc(F)c2)C(c2ccsc2)C2=C(CC(C)(C)CC2=O)N1 (configuration not stated),1.98 µM (active),
CCOc1cc(S(=O)(=O)NCc2ccc(OC)cc2)c(OCC)cc1-n1cnnn1,8.86 µM (active),
CC(=O)Nc1ccc(S(=O)(=O)N2CCSc3ccccc32)cc1,4.98 µM (active),

SMILES,Potency,max response [%]
COc1ccc(NC(=O)c2cc(-c3ccccc3OC)on2)cc1,3.14 µM (active),
Cc1ccc(/C=C2/CNC/C(=C/c3ccc(C)cc3)C2=O)cc1,5.59 µM (active),
Cc1ccc(C(=O)N/C(=C/c2ccc(-c3ccc([N+](=O)[O-])cc3)o2)C(=O)NCCCN(C)C)cc1,15.8 µM (active),
N#Cc1ccc(-c2cccnc2)nc1SCC(=O)c1ccccc1,2.91 µM (active),
Cc1cc(-c2ccccc2)nc(N/N=C/c2ccccc2F)n1,,-29.5
CN[C@H]1CCc2cc(OC)c(OC)c(OC)c2-c2ccc(N(C)CC(OC)OC)c(=O)cc21,6.27 µM (active),
CC(=O)c1cccc(-c2ccnc3c2CC(C(=O)NCc2ccco2)O3)c1 (configuration not stated),1.58 µM (active),
O=C(C(=O)N1CCN(c2ccccc2Cl)CC1)c1c[nH]c2ccccc12,,-13.1
CCOC(=O)N1CCN(C(=O)c2ccccc2-c2ccccc2)CC1,5.59 µM (active),
COc1ccc(N/C=C\C(=O)c2ccc(Br)cc2)cc1OC,18.4 µM (active),
CNC(=S)N/N=C/c1ccc(N2CCOCC2)s1,,10.6
COc1cc(/C=C2\COC/C(=C\c3ccc(O)c(OC)c3)C2=O)ccc1O,8.86 µM (active),
Nc1nn(-c2ccccc2)c(N)c1N=Nc1ccccc1,8.86 µM (active),
CN(C)c1ccc(/C=C/C=C/c2ccnc3ccccc23)cc1,4.61 µM (active),
CCS(=O)(=O)Nc1cccc(C2=NN(C(=O)c3ccco3)C(c3ccco3)C2)c1 (configuration not stated),14 µM (active),
CCOC(=O)C1C(=O)C=C(/C=C/c2ccc(N(C)C)cc2)CC1c1ccccc1 (configuration not stated),4.61 µM (active),
CC1C/C(=N\NC(N)=S)c2cc(Cl)ccc2S1 (configuration not stated),,-16.7
COc1ccc(NC(=O)CN2C(=O)C3(SCC(=O)N3c3ccccc3)c3ccccc32)cc1Cl (configuration not stated),,10.4
C=CCNC(=S)N/N=C(\C)c1ccc(OC)cc1,,-1.31
O=c1[nH]c2ccccc2n2c(C(F)(F)F)nnc12,20.6 µM (active),
Oc1cccc(Nc2nc(O)c(/C=C3\C=Nc4ccccc43)s2)c1,20.6 µM (active),
CC(C)CC(=O)NC(=S)N(Cc1ccccc1)Cc1ccccc1,,-12.5

SMILES,Potency,max response [%]
CSc1ccccc1NC(=O)COC(=O)/C=C/c1ccco1,,-23.9
CO/N=C\CC(=O)Nc1ccc(Cl)c(Cl)c1,9.94 µM (active),
Oc1sc(C=Nc2ccccc2)c2ccccc12,18.4 µM (active),
N#Cc1c(Nc2ccccc2)[n+]([O-])c2ccc(Cl)cc2[n+]1[O-],,26.1
Cc1sc2ncn(CC(=O)NCc3ccccc3)c(=O)c2c1C,,-26.2
Cc1sc2nc(SCC(=O)N3CCOCC3)[nH]c(=O)c2c1-c1ccccc1,,-5.17
CC(C)(C)c1ccc(Oc2ccc(NC(=O)c3ccccc3C(=O)O)cn2)cc1,,6.3
CN(C)C=Nc1c(Br)cc(Br)c2nonc12,4.61 µM (active),
CCOC(=O)c1c(CN(CC)CC)n(-c2ccccc2)c2ccc(O)cc12,,2.24
Cc1ccc(NC(=O)C(=Cc2ccc(C(=O)O)cc2)C(=O)Nc2ccc(C)cc2C)c(C)c1,7.04 µM (active),
COC(=O)Nc1ccc(S(=O)(=O)N2CCCc3ccccc32)cc1,3.53 µM (active),
CCNc1cc(N2CCN(C3CCCCC3)CC2)c2noc3c2c1C(=O)c1ccccc1-3,7.31 µM (active),
CC(C)N1CCc2c(sc(NC(=O)c3ccc(S(=O)(=O)N4CCOCC4)cc3)c2C#N)C1,8.2 µM (active),
CCOc1ccc2nc(N3C(=O)/C(=C/c4ccc(Cl)cc4)NC3=S)sc2c1,18.4 µM (active),
CCCCCCn1c(=O)[nH]c2nc3cc(N)ccc3nc2c1=O,,36.1
Cc1ccc(O)c(NC(=O)c2cc(-c3ccccc3O)no2)c1,23.1 µM (active),
COc1cc(NC(=O)c2ccco2)c(C(=O)OCC(=O)c2c[nH]c3ccccc23)cc1OC,,-2.18
CCOc1ccc(-c2cc(C(=O)NCCc3ccc(OC)c(OC)c3)c3c(-c4ccc(F)cc4)[nH]nc3n2)cc1,,-21
Cc1cccc(C(=O)NC(=S)N2CCc3ccccc3C2)c1,,-2.8
CN(C)c1ccc(/C=C/c2ccnc3ccc(Br)cc23)cc1,2.06 µM (active),
Cn1cc(/C=C/c2ccnc3ccccc23)c2ccccc21,20.6 µM (active),
CCn1c(SCC(=O)Nc2cccc(O)c2)nc2c1c(=O)n(C)c(=O)n2C,,-1.18

SMILES,Potency,max response [%]
COc1ccc(S(=O)(=O)Nc2cccc(-c3ccc4nncn4n3)c2)cc1,4.98 µM (active),
O=C(CN1c2ccccc2Sc2ccccc21)NNC(=O)Nc1cccc(Cl)c1,,-25.9
COc1cc(/C=C2/SC(=S)N(Cc3ccccc3)C2=O)cc(Cl)c1O,2.23 µM (active),
CC(=O)c1sc2nc(-c3cccs3)cc(C(F)(F)F)c2c1N,13 µM (active),
Cc1ccc(-n2c(=O)c3ccc(C(=O)NCc4ccccc4Cl)cc3n(CC(=O)Nc3cccc(Cl)c3)c2=O)cc1,,-24
CCOC(=O)Cn1c(=O)c(-c2cc(Br)ccc2N)nc2ccccc21,8.2 µM (active),
COc1ccc(OC)c(Nc2ncnc3c2cnn3-c2cccc(Cl)c2)c1,7.31 µM (active),
Cc1ccc(NC(=O)CO/N=C/c2ccc(N(C)C)cc2)cc1,23.1 µM (active),
CCN(CC)C(=O)CSC(Nc1cccc(F)c1)=C(C#N)C#N,13 µM (active),
Cc1ccc(/C(C#N)=C\c2ccc(N3CCOCC3)o2)cc1,17.7 µM (active),
CCCN1CCc2c(sc(NC(=S)NC(=O)c3ccccc3)c2C#N)C1,14.6 µM (active),
O=c1c2cc3ccccc3n2cnn1Cc1ccccc1F,12.5 µM (active),
COc1cc(OC)cc(C(=O)N/N=C/c2ccc(OC)c(COc3ccc4ccccc4c3)c2)c1,15.8 µM (active),
CCCCN(C(=O)c1ccc([N+](=O)[O-])s1)c1c(N)n(CCCC)c(=O)[nH]c1=O,,-2.12
CCOC(=O)C(C)Oc1cccc2c(=O)n(CC(=O)NCc3ccco3)ccc12 (configuration not stated),1.4 µM (active),
CCOc1ccccc1Oc1nc(C)nc2c1oc1ccccc12,2.91 µM (active),
CCOC(=O)c1[nH]c(C)c(C(=O)Nc2ccccc2F)c1C,3.53 µM (active),
CC(=O)Nc1ccc(NC(=O)C/C(C)=N/NC(N)=S)cc1,,2.45
O=C(COC(=O)C12CC3CC(CC(Cl)(C3)C1)C2)N1CCCCC1,,-19.2
COc1ccc(-c2cnc3c(NC=O)cc(-c4cc(OC)c(OC)c(OC)c4)cn23)cc1OC,12.5 µM (active),
COc1ccccc1NS(=O)(=O)c1cc([N+](=O)[O-])ccc1N/N=C/c1c(C)[nH]c2ccccc12,2.8 µM (active),
